Records with an inconclusive call do not appear. Entries that show only a call come without a potency. Activity calls are given as the source filed them. Unless noted, calls follow the shape of the dose curve; as a rule, active = well fitted curve in the direction sought with a large enough effect in the repeat runs; inconclusive = weak or mixed curves; inactive = no such curve, though single readings can be large; an effect the other way counts as inactive or inconclusive.
What was measured:
[1] = qHTS assay to identify small molecule agonists of the peroxisome proliferator-activated receptor delta (PPARd) signaling pathway - cell viability counter screen (AID 743211); also: nearly all actives have a fitted effect of over 55% in size; also: potency is read from the fitted curve at half-maximal effect
Outline: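 In the same wells used for beta-lactamase reporter measurement, cytotoxicity is scored by CellTiter-Glo. HEK293H PPARd-bla cells receive compound for 17 h at 37C following a 5 h settling period.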

[2] = qHTS assay to identify small molecule antagonists of the peroxisome proliferator-activated receptor delta (PPARd) signaling pathway - cell viability counter screen (AID 743213); also: nearly all actives have a fitted effect of over 50% in size
Outline: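 PPARd-bla HEK293H cells were treated with compounds plus agonist L165041 (300 nM final) for 17 h at 37 C. Viability was then read in the same wells by CellTiter-Glo luminescence after 30 min at room temperature.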

[3] = molecular target: Bile acid receptor (Homo sapiens) (UniProt Q96RI1); test: qHTS assay to identify small molecule antagonists of the farnesoid-X-receptor (FXR) signaling pathway (AID 743217; active = well fitted inhibition curve with a large enough effect in the signal ratio in the repeat runs, not every such curve was filed as active; the % refers to the signal ratio)
Outline: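 Cells carrying a UAS-driven beta-lactamase reporter (GeneBLAzer FXR-UAS-bla HEK 293T) were plated and rested 5 h at 37 °C. Compounds in DMSO were added alongside chenodeoxycholic acid agonist at 50 uM final and left 16 h at 37 °C before FRET substrate readout.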

[4] = qHTS assay to identify small molecule agonists of the farnesoid-X-receptor (FXR) signaling pathway - cell viability counter screen (AID 743218); also: nearly all actives have a fitted effect of over 45% in size; also: potency is read from the fitted curve at half-maximal effect
Outline: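 Cells were seeded, left 5 h at 37 C and 5% CO2, then dosed with compound in DMSO for 16 h. After the beta-lactamase FRET read, CellTiter-Glo was added and luminescence measured 30 min later.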

[5] = qHTS assay to identify small molecule antagonists of the farnesoid-X-receptor (FXR) signaling pathway - cell viability counter screen (AID 743221; active = well fitted cell-killing curve with a large enough effect in the repeat runs, not every such curve was filed as active; also: nearly all actives have a fitted effect of over 50% in size; also: potency is read from the fitted curve at half-maximal effect)
Outline: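 Here viability was scored by luminescence after CellTiter-Glo addition to wells already read for beta-lactamase. Prior treatment: compound plus CDCA (50 uM final), 16 h, 37 C, HEK 293T FXR-bla cells.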

[6] = qHTS assay to identify small molecule agonists of the vitamin D receptor (VDR) signaling pathway - cell viability counter screen (AID 743224); also: nearly all actives have a fitted effect of over 50% in size; also: potency is read from the fitted curve at half-maximal effect
Outline: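 Cells: VDR-bla, 2,000/well, settled 4 h. Treatment: compounds in DMSO, 16 h, 37C/5% CO2. Readout: CellTiter-Glo luminescence after 30 min RT.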

[7] = qHTS assay to identify small molecule agonists of the NFkB signaling pathway (AID 1159509; active = well fitted curve in the direction sought with a large enough effect in the signal ratio in the repeat runs, not every such curve was filed as active; the % refers to the signal ratio; also: series mostly up to about 61 µM)
Outline: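 Pathway activation was measured in ME-180 cells stably expressing beta-lactamase under NF-kB response element control. Substrate cleavage was read as the 460/530 nm emission shift after 5 hr compound incubation.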

[8] = qHTS assay to identify small molecule agonists of the NFkB signaling pathway - cell viability counter screen (AID 1159515; calls by dose curve; also: series mostly up to about 61 µM; nearly all actives have a fitted effect of over 55% in size)
Outline: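 Cells are seeded (2,000 NFkB-bla ME-180 per well), rested overnight, and dosed with DMSO-dissolved compounds for 5 hr at 37 C. Viability is then read by CellTiter-Glo luminescence after 30 min at room temperature.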

[9] = qHTS assay to identify small molecule agonists of the endoplasmic reticulum stress response signaling pathway (AID 1159516; active = well fitted activation curve with a large enough effect in the signal ratio in the repeat runs, not every such curve was filed as active; the % refers to the signal ratio)
Outline: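 Cells are seeded at 1,500 per well and incubated overnight. Compounds in DMSO are added for 5 hr at 37 C, then beta-lactamase FRET substrate for 2 hr at room temperature, and fluorescence at 460 and 530 nm is measured.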

[10] = qHTS assay to identify small molecule agonists of the endoplasmic reticulum stress response signaling pathway - cell viability counter screen (AID 1159517; calls by dose curve;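 also: HeLa cells carrying an ER stress response element beta-lactamase reporter; series mostly up to about 61 µM; nearly all actives have a fitted effect of over 50% in size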)
Outline: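 Cpd-treated ESRE-bla HeLa (5 hr, 37 C) → LiveBLAzer 2 hr RT → CellTiter-Glo 30 min RT → luminescence.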

[11] = qHTS assay to identify small molecule antagonists of the retinoid-related orphan receptor gamma (ROR-gamma) signaling pathway - cell viability counter screen (AID 1159520); also: nearly all actives have a fitted effect of over 50% in size
Outline: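 Tet-on ROR gamma CHO cells (1,000/well) were plated 4 hr, given compounds in DMSO for 2 hr at 37 C, then induced with 1 uM final doxycycline for 16 hr. Viability was read as ATP by CellTiter-Glo luminescence after 30 min.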

[12] = qHTS assay to identify small molecule agonists of the AP-1 signaling pathway - cell viability counter screen (AID 1159525; calls by dose curve; also: nearly all actives have a fitted effect of over 55% in size)
Outline: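 Each titration point was normalised to DMSO and tetra n-octyl ammonium bromide controls. The read was Cell Titer Glo luminescence after 30 min at RT, following 5 h compound exposure of ME-180 AP-1-bla cells at 37 °C.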

[13] = molecular target: Peroxisome proliferator-activated receptor delta (Homo sapiens) (UniProt Q03181); test: qHTS assay to identify small molecule antagonists of the peroxisome proliferator-activated receptor delta (PPARd) signaling pathway (AID 743215; active = well fitted inhibition curve with a large enough effect in the signal ratio in the repeat runs, not every such curve was filed as active; the % refers to the signal ratio;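 also: cells stimulated with agonist L165041 at 300 nM final during compound exposure; series mostly up to about 62 µM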)
Outline: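 Cells: HEK293H with a UAS-driven beta-lactamase reporter responsive to PPARd. Compounds were co-added with L165041 (300 nM, final) and incubated 17 h at 37 C before a 2 h room-temperature FRET substrate step and fluorescence reading.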

[14] = qHTS assay to identify small molecule antagonists of the vitamin D receptor (VDR) signaling pathway - cell viability counter screen (AID 743225); also: nearly all actives have a fitted effect of over 50% in size; also: potency is read from the fitted curve at half-maximal effect
Outline: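 Compounds were pinned onto VDR-bla HEK 293T cells together with 1-alpha,25-dihydroxyvitamin D3 at 3 nM final. After 16 h at 37C and 5% CO2 plus the reporter readout, cell viability was measured by CellTiter-Glo luminescence (30 min, room temperature).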

[15] = molecular target: Nuclear receptor ROR-gamma (Homo sapiens) (UniProt P51449); test: qHTS assay to identify small molecule antagonists of the retinoid-related orphan receptor gamma (ROR-gamma) signaling pathway (AID 1159521; also: nearly all actives have a fitted effect of over 50% in size; also: potency is read from the fitted curve at half-maximal effect)
Outline: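 Test compounds were applied to Tet-on RORγ CHO cells 2 h ahead of doxycycline hyclate (1 uM final). Luciferase reporter activity was quantified by luminescence after 16 h at 37 C and 5% CO2.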

[16] = qHTS assay to identify small molecule agonists of the AP-1 signaling pathway (AID 1159526; calls by dose curve)
[17] = molecular target: Bile acid receptor (Homo sapiens) (UniProt Q96RI1); test: qHTS assay to identify small molecule agonists of the farnesoid-X-receptor (FXR) signaling pathway (AID 743220; active = well fitted activation curve with a large enough effect in the signal ratio in the repeat runs, not every such curve was filed as active; the % refers to the signal ratio)
Outline: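 FXR-UAS-bla HEK 293T cells carrying a UAS-driven beta-lactamase reporter were plated for 5 h at 37C/5% CO2, then exposed to DMSO-dissolved Tox21 10K compounds for 16 h at 37C. A LiveBLAzer B/G FRET substrate was loaded for 2 h at room temperature before fluorescence reading.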

[18] = molecular target: Vitamin D3 receptor (Homo sapiens) (UniProt P11473); test: qHTS assay to identify small molecule agonists of the vitamin D receptor (VDR) signaling pathway (AID 743222; calls by dose curve)
Outline: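 Cells carrying a VDR-driven beta-lactamase reporter are seeded at 2,000 per well and rested 4 h. Compounds in DMSO are added for 16 h at 37C, and FRET substrate fluorescence is measured after 2 h at room temperature.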

[19] = molecular target: Peroxisome proliferator-activated receptor delta (Homo sapiens) (UniProt Q03181); test: qHTS assay to identify small molecule agonists of the peroxisome proliferator-activated receptor delta (PPARd) signaling pathway (AID 743212; calls by dose curve)
Outline: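 Cells expressing a UAS-driven beta-lactamase reporter (PPARd-bla HEK293H) were given test compounds after a 5 h settle and kept at 37 C. Reporter activity was then measured as FRET fluorescence using LiveBLAzer B/G substrate.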

[20] = molecular target: Vitamin D3 receptor (Homo sapiens) (UniProt P11473); test: qHTS assay to identify small molecule antagonists of the vitamin D receptor (VDR) signaling pathway (AID 743223; active = well fitted inhibition curve with a large enough effect in the signal ratio in the repeat runs, not every such curve was filed as active; the % refers to the signal ratio)
Outline: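 Inhibition of agonist-driven VDR signalling is scored in VDR-bla cells: 3 nM final 1alpha,25-dihydroxyvitamin D3 plus compound, 16 h at 37C, then beta-lactamase detection by FRET substrate fluorescence after 2 h.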

Bile acid receptor (Homo sapiens), sequence (Q96RI1 whole entry, looked up): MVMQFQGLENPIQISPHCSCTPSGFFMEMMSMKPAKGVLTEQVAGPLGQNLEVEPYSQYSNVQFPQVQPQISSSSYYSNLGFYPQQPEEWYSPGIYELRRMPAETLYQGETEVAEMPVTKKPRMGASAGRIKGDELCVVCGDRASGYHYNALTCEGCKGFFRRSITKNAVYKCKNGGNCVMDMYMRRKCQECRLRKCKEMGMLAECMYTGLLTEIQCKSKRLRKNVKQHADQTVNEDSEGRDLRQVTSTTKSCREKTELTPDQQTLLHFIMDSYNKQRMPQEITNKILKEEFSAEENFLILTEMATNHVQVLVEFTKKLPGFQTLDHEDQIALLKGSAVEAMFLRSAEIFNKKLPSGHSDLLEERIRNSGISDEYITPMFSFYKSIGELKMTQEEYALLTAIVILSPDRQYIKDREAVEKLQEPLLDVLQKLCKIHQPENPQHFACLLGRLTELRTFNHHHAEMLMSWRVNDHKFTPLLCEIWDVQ
Vitamin D3 receptor (Homo sapiens), sequence (P11473 whole entry, looked up): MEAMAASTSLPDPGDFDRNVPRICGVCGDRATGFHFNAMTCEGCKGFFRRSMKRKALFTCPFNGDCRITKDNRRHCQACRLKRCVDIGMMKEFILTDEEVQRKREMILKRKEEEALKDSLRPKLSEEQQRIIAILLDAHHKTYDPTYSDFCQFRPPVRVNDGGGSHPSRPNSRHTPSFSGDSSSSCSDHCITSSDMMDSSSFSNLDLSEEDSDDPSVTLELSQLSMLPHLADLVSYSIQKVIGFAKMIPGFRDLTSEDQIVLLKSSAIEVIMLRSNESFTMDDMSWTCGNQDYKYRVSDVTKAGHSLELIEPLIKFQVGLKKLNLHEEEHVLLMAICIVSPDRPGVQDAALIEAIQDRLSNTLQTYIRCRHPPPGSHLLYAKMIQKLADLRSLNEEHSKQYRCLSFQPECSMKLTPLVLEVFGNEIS
Peroxisome proliferator-activated receptor delta (Homo sapiens), sequence (Q03181 whole entry, looked up): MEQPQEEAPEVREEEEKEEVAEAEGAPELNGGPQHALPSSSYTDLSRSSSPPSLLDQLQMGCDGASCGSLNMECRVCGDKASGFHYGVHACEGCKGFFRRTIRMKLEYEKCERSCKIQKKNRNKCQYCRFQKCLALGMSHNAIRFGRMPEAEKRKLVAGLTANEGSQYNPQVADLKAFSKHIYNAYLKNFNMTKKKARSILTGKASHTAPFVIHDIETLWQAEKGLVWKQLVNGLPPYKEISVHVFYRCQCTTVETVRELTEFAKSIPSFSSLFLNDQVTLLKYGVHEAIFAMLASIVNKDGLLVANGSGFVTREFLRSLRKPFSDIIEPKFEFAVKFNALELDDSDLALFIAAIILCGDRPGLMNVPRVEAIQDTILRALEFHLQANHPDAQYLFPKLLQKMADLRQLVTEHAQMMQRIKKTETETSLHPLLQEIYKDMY

Row | SMILES | Potency [1] | Potency [2] | Potency [3] | Potency [4] | Potency [5] | Potency [6] | outcome [7] | outcome [8] | outcome [9] | outcome [10] | Potency [11] | outcome [12] | Potency [13] | Potency [14] | Potency [15] | outcome [16] | Potency [17] | outcome [18] | Potency [19] | outcome [20]
1 | Cc1cc(OI)c(C(C)C)cc1-c1cc(C(C)C)c(OI)cc1C | inactive | inactive | inactive | inactive | inactive | inactive | inactive | inactive | inactive | inactive | inactive | inactive | – | – | – | – | – | – | – | –
2 | Cc1ccc(S)cc1 | inactive | – | – | inactive | inactive | inactive | inactive | inactive | inactive | inactive | – | inactive | inactive | inactive | inactive | inactive | – | – | – | –
3 | Cc1nccn1-c1ccc(Sc2cccc(C3(C(N)=O)CCOCC3)c2)cc1 | inactive | inactive | – | – | inactive | – | inactive | inactive | inactive | inactive | – | inactive | inactive | inactive | 5.45 µM (active) | inactive | inactive | – | – | –
4 | CC(=O)N(c1onc(C)c1C)S(=O)(=O)c1ccc(N)cc1 | inactive | – | inactive | inactive | inactive | inactive | inactive | inactive | inactive | inactive | inactive | – | – | – | – | inactive | inactive | inactive | – | –
5 | NCC1CCCC(CN)C1 (stereo unspecified) | inactive | inactive | inactive | inactive | inactive | inactive | inactive | inactive | inactive | inactive | inactive | – | inactive | inactive | – | inactive | inactive | inactive | – | –
6 | Cc1cnc(C)c(C)n1 | inactive | inactive | – | inactive | inactive | inactive | inactive | inactive | inactive | inactive | inactive | – | inactive | inactive | – | inactive | – | inactive | – | –
7 | O=C(O)C(Cc1cc(I)c(O)c(I)c1)c1ccccc1 (stereo unspecified) | inactive | inactive | – | inactive | inactive | inactive | inactive | inactive | inactive | inactive | inactive | – | inactive | inactive | – | inactive | – | – | inactive | –
8 | COC(=O)Nc1nc2ccc(C(=O)c3cccs3)cc2[nH]1 | – | – | – | – | – | inactive | inactive | inactive | inactive | inactive | inactive | inactive | – | – | – | – | inactive | inactive | – | –
9 | O=C(CCCN1CCN(c2ccc(F)cc2)CC1)NC1c2ccccc2CSc2ccccc21 (stereo unspecified) | 9.44 µM (active) | – | – | 10.6 µM (active) | 26.6 µM (active) | 13.3 µM (active) | inactive | inactive | inactive | inactive | – | inactive | – | 23.9 µM (active) | 13.3 µM (active) | inactive | inactive | – | inactive | –
10 | CC1=C(C=O)C(C)(C)CCC1 | inactive | inactive | inactive | inactive | inactive | inactive | inactive | inactive | inactive | inactive | inactive | – | inactive | inactive | – | inactive | inactive | inactive | – | –
11 | N#C/C(=C1\SCC(c2ccccc2Cl)S1)n1ccnc1 (stereo unspecified) | inactive | inactive | – | inactive | inactive | inactive | inactive | inactive | inactive | inactive | inactive | – | inactive | inactive | – | inactive | – | – | – | –
12 | O=S(=O)(c1ccccc1)c1ccc(Cl)cc1 | inactive | inactive | – | inactive | inactive | inactive | inactive | inactive | inactive | inactive | inactive | – | inactive | – | – | inactive | – | inactive | – | inactive
13 | OCC1CC=CCC1 (stereo unspecified) | inactive | inactive | – | – | inactive | inactive | inactive | inactive | inactive | inactive | – | inactive | inactive | inactive | inactive | inactive | – | inactive | – | inactive
14 | CNC(=O)N(c1ccccc1)c1ccccc1 | inactive | inactive | – | inactive | inactive | inactive | inactive | inactive | inactive | inactive | inactive | – | – | inactive | – | inactive | – | – | – | –
15 | CCc1c2c(nc3ccc(OC(=O)N4CCC(N5CCCCC5)CC4)cc13)-c1cc3c(c(=O)n1C2)COC(=O)[C@]3(O)CC | inactive | – | – | inactive | inactive | – | inactive | inactive | inactive | inactive | inactive | inactive | – | – | – | – | inactive | – | – | –
16 | NC(=O)N(O)[C@@H]1COc2cc(OCc3ccccc3)ccc21 | inactive | inactive | inactive | inactive | inactive | inactive | inactive | inactive | inactive | inactive | – | inactive | inactive | – | inactive | – | inactive | – | inactive | inactive
17 | CCCCCCCCCCCCCCC[C@H](O)[C@@H](N)CO | inactive | – | – | – | inactive | inactive | inactive | inactive | inactive | inactive | – | – | inactive | inactive | inactive | inactive | – | – | inactive | –

From PubChem BioAssay (Tox21)
